Screens from PubChem.
Sampled rows, rich in hits. Any-hit rate of the full collection: about 19%.
TDP1 cell CPT: growth inhibition of DT40 Tdp1-/-;hTDP1 cells with camptothecin (screen for TDP1 inhibitors). chicken DT40 Tdp1-/-;hTDP1 cells + 20 nM CPT, ATP luminescence, 48 h. Potency, µM (doses to about 46.2 µM), inactives show at the highest dose activity change, negative = growth inhibition, most hits filed as inhibitors. 12% of 420,000 active; further: potency means the concentration at half of the fitted maximal effect; nearly all actives have a fitted effect of over 55% in size
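Cell growth measured by CellTiter-Glo luminescence after a minimum 48 h, 37 C compound exposure with 20 nM CPT in Tdp1-knockout DT40 cells stably expressing hTDP1, seeded 400/well; qHTS titration format.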
DT40 TDP1 no CPT: qHTS for Inhibitors of human tyrosyl-DNA phosphodiesterase 1 (TDP1): qHTS in cells in absence of CPT | DT40 Tdp1-/- hTDP1 cells, no CPT, ATP luminescence, 48 h | Potency, µM (series often up to 46.2 µM), for inactives: at the highest dose activity change, negative = growth inhibition, usual class: inhibitors | 15% of 420,000 active | AID 686978, 2013; further: potency means the concentration at half of the fitted maximal effect; nearly all actives have a fitted effect of over 55% in size
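Luminescent ATP content (CellTiter-Glo) served as the growth readout. Knockout chicken DT40 cells expressing human TDP1 were exposed to compounds without camptothecin for a minimum 48 hr at 37 °C.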
HT1080 IDH1KD tx: kills HT-1080 cells with IDH1 knockdown; HT-1080 IDH1 knockdown viability, ATP luminescence, 48 h; Potency, µM (series often up to 46.1 µM), for inactives: at the top dose activity, negative = toxicity, usual class: cytotoxic; 2% of 360,000 active; AID 686971;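 further: potency means the concentration at half of the fitted maximal effect; 0% = DMSO wells and -100% = cell-free medium wells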
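HT-1080-IDH1KD cells (IDH1 knocked down), 750/well in RPMI with 5% FBS, treated with compound 48 h at 37 degrees C. Viability by CellTiter-Glo luminescence, normalised to DMSO and no-cell wells; concentration-response curves classed.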
IL-1B inflam inh: blocks inflammasome-driven IL-1 beta release; THP-1 LPS/ATP IL-1B secretion, AlphaLISA, 16 h; hits give low values; activity change, % at 57.5 µM; 4.7% of 360,000 active; AID 743279; in the data active means activity change below about -50%; inconclusive means mostly about -30% to -49%
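Secreted IL-1B measured by AlphaLISA bead assay after 16 h compound exposure of THP-1 cells; compounds (final up to 57.5 uM) added 1 h before LPS (250 ng/mL) and ATP (1.25 mM) stimulation; lower signal means less secretion.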
ELG1 repair inh: ELG1-dependent DNA repair inhibition; HEK293T ELG1-luciferase reporter, luminescence, 16 h; DNA damage induced by 5-fluorouridine; Potency, µM (doses to about 46.1 µM), inactives show top-dose activity change, negative = inhibition, actives largely listed as inhibitors; 2.3% of 330,000 active; AID 504467; further: potency means the concentration at half of the fitted maximal effect; nearly all actives have a fitted effect of over 55% in size
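Luminescence from the luciferase reporter, measured 30 min after ONE-Glo reagent at room temperature, was the read-out. Beforehand, 2,000 cells per well were exposed for 16 hr at 37 °C to 5-fluorouridine together with compound or vehicle.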
HT1080NT lethal: kills 2HG-producing HT-1080-NT fibrosarcoma cells | HT-1080-NT fibrosarcoma viability, CellTiter-Glo ATP luminescence, 48 h | Potency, µM (doses to about 46.1 µM), for the others: at the highest dose activity, negative = less viability, hits mostly cytotoxic | 1.6% of 360,000 active;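 further: NT is the 2HG producing partner of a matched IDH1 knockdown line; potency means the concentration at half of the fitted maximal effect; 0% = DMSO-treated cells and -100% = media-only wells without cells; nearly all actives have a fitted effect of over 55% in size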
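Viability by CellTiter-Glo luminescence after 48 h compound exposure at 37C of HT-1080-NT cells (750/well, RPMI, 5% FBS). % activity scaled between DMSO wells and medium-only wells, then curve-fitted and categorized by curve class.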
* = called active by the depositor; ? = inconclusive; . = no result shown; ! = a repeat was not active; [ ] = another dose, or the depositor's remark. Unless noted, the call rests on the fitted dose curve; in most records, active means well fitted curve in the direction sought with a large enough effect; inconclusive means small, poorly fitted or top-dose-only effect, or another doubt; inactive means no such curve, though single readings can be large; an effect the other way counts as inactive or inconclusive. Unless noted, on the % scale 0 is the no-effect control and ±100 the full control effect.

SMILES | TDP1 cell CPT | DT40 TDP1 no CPT | HT1080 IDH1KD tx | IL-1B inflam inh | ELG1 repair inh | HT1080NT lethal
O=C(c1cc(C(=O)NCc2ccccc2)c(=O)n(Cc2ccccc2)c1)c1cc(Cl)ccc1O | 7.3µM* | 8.2µM* | -24% | -3 | ? | -20%
Cn1sc(Cl)cc1=O | 13% | -13% | . | . | . | .
Cc1nccc2c1[nH]c1ccccc12 | ? | 24µM*! | -14% | -26 | -2% | -19%
COc1cc(C[C@@H](C)N)c(OC)cc1C | -26%[92.5 µM] | ? | . | . | . | .
CCCCCc1nc2c(c(=O)c3ccccc3n2C)c(=O)n1C1CCCCCC1 | 21µM* | 18µM* | ? | 10 | -8% | ?
N#Cc1cccc(NC(=O)c2sc3nc4c(cc3c2N)N2CCC4CC2)c1 | 4.1µM* | 13µM* | . | . | . | .
COC(=O)[C@@H]1N=C(c2ccc(OC)cc2)O[C@]12C(=O)N(C)c1cccc(Cl)c12 | 9% | -19% | 1% | 0 | . | 18%
COC(=O)C1=C(c2ccc(C(C)=O)cc2)C[C@@H]2CC[C@H]1N2C | -1% | -3% | 0% | 43 | 25% | 0%
CCN1C[C@]2(C)CC[C@H](OC)[C@]34C2[C@H](OC(C)=O)[C@@]2(OCO[C@@]25C[C@H](OC)[C@H]2C[C@]3(O)C5[C@H]2OC)[C@@H]14 | 6% | 20% | 14% | 4 | -8% | -6%
O=C1NC(=S)NC(=O)C1=Cc1ccc(Br)s1 | 10µM* | 9.2µM* | ? | -100* | 4% | ?
CCOC1=C2[C@@H](CN(S(=O)(=O)c3ccccc3C)[C@H]2c2ccc(Cl)cc2)[C@H]2C(=O)NC(=O)[C@H]2C1 | ? | ? | 1% | 9 | . | 0%
CC(=O)O[C@H]1C[C@H](O[C@H]2[C@@H](O)C[C@H](O[C@H]3[C@@H](O)C[C@H](OC4CC[C@@]5(C)C(CC[C@@H]6[C@@H]5CC[C@]5(C)[C@@H](C7=CC(=O)OC7)[C@@H](O)C[C@]65O)C4)O[C@@H]3C)O[C@@H]2C)O[C@H](C)[C@H]1O[C@@H]1O[C@H](CO)[C@@H](O)[C@H](O)[C@H]1O (some centres undefined) | 3.3µM* | 2.4µM* | . | . | . | .
Cc1ncc2n1-c1ccc(Cl)cc1C(c1ccccc1F)=NC2 | ? | ? | ? | 32 | ? | ?
COC(=O)C1=C(c2cccc(OC)c2OC)C[C@@H]2CC[C@H]1N2C(=O)N1CCCC1 | 21µM* | . | 7% | 5 | . | 24%
CN(C)C(=O)Oc1ccc(OCc2nc3ccccc3[nH]2)cc1 | 9.2µM* | 10µM* | 6.5µM* | -5 | ? | 7.3µM*
COC(=O)C1=C(c2cccc(OC)c2OC)C[C@@H]2CC[C@H]1N2C(=O)N1CCCCC1 | ? | . | 2% | 36 | . | 12%
COc1cccc2c1C(=O)c1c(O)c3c(c(O)c1C2=O)CC(O)(C(C)=NO)CC3OC1CC(N)C(O)C(C)O1 (centres undefined) | 0.21µM* | 0.18µM* | 10µM* | -97* | . | ?
CC(C)(C)NS(=O)(=O)c1ccc(OCC(=O)N2CCN(Cc3ccccc3)CC2)cc1 | ? | ? | 0% | -14 | -2% | -3%
COc1ccc(OCC(=O)N2CCN(C3CCC(c4ccccc4)CC3)CC2)cc1 (centres undefined) | ? | 18µM* | -4% | -3 | 6% | -11%
Cc1ccc2c(c1)c(=O)c1c3n2CCN(CC2CO2)C3CC1 (centres undefined) | 18µM* | ? | -3% | 5 | -3% | -21%
Cc1cccc(C(=O)Nc2ccc3c(c2)CC2(C(=O)N(C)C(=O)N(C)C2=O)C2CCCN32)c1 (centres undefined) | 3% | 23% | 10% | 13 | 10% | 1%
CCC(C)NC(=O)c1c(N)n(Cc2ccc3c(c2)OCO3)c2nc3ccccc3nc12 (centres undefined) | ? | 26µM* | ? | ? | ? | ?
O=C1NC(=S)NC(=O)C1=Cc1c(Cl)cccc1Cl | 10µM* | 16µM* | -23% | -99* | . | -3%
CCCCC(=O)N/N=C/c1c(O)n(-c2cccc3ccccc23)c(=O)[nH]c1=O | 5% | -28% | -6% | 0 | 8% | -7%
Cc1cc(C(=O)OC(C)C(=O)Nc2ccccc2)c(C)n1C1CC1 (centres undefined) | -25% | ? | -9% | 11 | . | -9%
SMILES | TDP1 cell CPT | DT40 TDP1 no CPT | HT1080 IDH1KD tx | IL-1B inflam inh | ELG1 repair inh | HT1080NT lethal
CCCCn1c(=O)c(C(=O)NCCc2ccccc2)c(O)c2ccccc21 | ? | ? | 0% | 35 | -23% | 0%
COc1ccccc1Cc1c(-c2ccc(F)cc2)nc2cc(C)c(Br)c(C)n12 | ? | 23µM* | -22% | 26 | . | -13%
O=C(c1cccc(Cl)c1)C1CCCN(Cc2ccon2)C1 (centres undefined) | ? | ? | -4% | 8 | 0.58µM* | 2%
CC(=O)c1ccc(NC(=O)c2cc(CC(C)C)on2)cc1 | -3% | -11% | 1% | -18 | ? | -4%
Cc1ccc(NC(=O)c2ccc(C)c(S(=O)(=O)N3CCCCC3)c2)nc1 | -22% | ? | -11% | -8 | ? | -13%
CCS(=O)(=O)C(C)(C)S(=O)(=O)CC | 5% | 1% | . | . | . | .
Clc1ccc(CCC(Cn2ccnc2)Sc2c(Cl)cccc2Cl)cc1 (centres undefined) | ? | 26µM* | ? | 0 | ? | ?
CC(C)c1ccc2c(c1)C(N1CCNCC1)Cc1ccc(F)cc1S2 (centres undefined) | ? | 26µM* | ? | -97* | . | -8%
CCCCSc1nc2c(cnn2-c2ccccc2)c(=O)n1N | -27% | ? | -16% | -51* | ? | 1%
Cc1c(N=Cc2c(O)n(Cc3ccccc3)c(=O)[nH]c2=O)c(=O)n(-c2ccccc2)n1C | 2% | -11% | -6% | -72* | -4% | 0%
COc1cc2c3c(c1OC)-c1cc(O)ccc1CC3NCC2 (centres undefined) | -5% | ? | 2% | 40 | -7% | 1%
COc1cc(CN2CCc3nc(N4CCN(c5ccccc5F)CC4)ncc3C2)ccc1OC(C)C | ? | -26% | . | . | . | .
Cc1onc(-c2ccccc2Cl)c1C(=O)OCC(=O)c1ccc2c(c1)OCCO2 | ? | 15µM* | -20% | -21 | 13µM* | -18%
